Screening data (PubChem)
FLuc modulator: inhibits or activates purified firefly luciferase, miR-21 counter-screen; P08659; purified FLuc, Km substrates, luminescence inhibition; Potency, µM (titrated, usually from 57.5 µM), for inactives: at the top dose activity change, negative = inhibition, actives largely listed as inhibitors; actives 6.9% (n = 360,000); AID 588342;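 also: plate controls were vehicle for no effect and reference inhibitor for full effect; nearly all actives have a fitted effect of over 55% in size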
Target sequence (P08659 whole entry, looked up): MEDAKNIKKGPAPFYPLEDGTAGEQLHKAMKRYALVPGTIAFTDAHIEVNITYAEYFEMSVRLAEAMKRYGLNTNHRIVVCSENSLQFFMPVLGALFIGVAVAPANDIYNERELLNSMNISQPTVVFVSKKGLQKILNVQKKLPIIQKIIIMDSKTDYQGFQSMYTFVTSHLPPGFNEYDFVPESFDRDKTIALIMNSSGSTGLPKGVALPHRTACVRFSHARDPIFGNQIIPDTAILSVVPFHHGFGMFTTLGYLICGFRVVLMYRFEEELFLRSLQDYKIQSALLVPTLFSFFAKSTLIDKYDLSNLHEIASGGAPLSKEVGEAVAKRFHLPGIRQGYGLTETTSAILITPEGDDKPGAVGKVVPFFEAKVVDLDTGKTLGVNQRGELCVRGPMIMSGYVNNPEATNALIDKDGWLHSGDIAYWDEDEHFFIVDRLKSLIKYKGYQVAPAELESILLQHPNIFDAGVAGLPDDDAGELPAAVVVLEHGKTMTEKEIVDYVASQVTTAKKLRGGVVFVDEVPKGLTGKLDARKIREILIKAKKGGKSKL
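Purified P. pyralis luciferase (10nM final) with 10uM D-luciferin and 10uM ATP (Km levels) in 50mM Tris acetate pH 7.5, 10mM Mg acetate, 0.01% Tween-20, 0.05% BSA; qHTS 6-point titration, ~60 µM downward; luminescence read.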
Luc counter: blocks Kinase-Glo luciferase, a counter-screen artifact | Q27757 | Kinase-Glo luciferase, ATP luminescence, 8 min | Potency, µM (top dose mostly 38.3 µM), inactives show at the highest dose activity change, negative = inhibition, hits mostly inhibitors | actives 0.28% (n = 200,000) | AID 1379; also: % is scaled to controls: 0 for no effect and ±100 for the full control effect; nearly all actives have a fitted effect of over 60% in size
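Luminescence was the read-out, taken after 8-minute incubation at ambient temperature. Luciferase turned over luciferin with 10 uM ATP in imidazole pH 7.2 buffer containing KCl, MgCl2, Tween 20 and BSA.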
ELG1 genotoxic: induces genotoxicity in HEK293T cells with luciferase-tagged ELG1. AID 504466. HEK293T ELG1-luciferase reporter, luminescence, 16 h. Potency, µM (doses to about 46 µM), without a hit: top-dose activity change, positive = activation, hits mostly activators. actives 1.3% (n = 330,000); also: % of control where 0% means no effect; nearly all actives have a fitted effect of over 60% in size
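ELG1-luciferase HEK293T cells, 2,000/well; compound pinned in; 16 hr, 37 °C, 5% CO2; ONE-Glo, 30 min RT; luminescence on CCD imager.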
SMN2 splice up: SMN2 splice variant enhancement; HEK293 SMN2-luciferase splicing reporter, luminescence, 30-36 h; actives 2.8% (n = 210,000); Potency, µM (doses to about 46.1 µM), for the others: top-dose activity change, positive = activation, hits mostly activators; AID 1458; also: % of control where 0% means no effect; nearly all actives have a fitted effect of over 55% in size
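HEK293 cells carry an SMN2 […]–luciferase reporter in which exon 7 inclusion puts luciferase in frame. Cells were plated 10-12 h before compound addition, then incubated 30-36 h at 37C. ONE-Glo luminescence was read; sodium butyrate at 4.5 mM final served as control.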
NPC1 promoter act: activates the NPC1 promoter; Huh7 NPC1 promoter luciferase reporter, 24 h; actives 2.4% (n = 320,000); Potency, µM (top dose mostly 9.22 µM), inactives show at the highest dose activation, most hits filed as activators; also: % of control where 0% means no effect; nearly all actives have a fitted effect of over 60% in size
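NPC1 promoter–luciferase Huh7 cells; 24 h compound; luminescence.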
Rab9 promoter act: activators of Rab9 promoter; Potency, µM (doses to about 9.22 µM), for inactives: top-dose activation, negative = inhibition, hits mostly activators; actives 2.8% (n = 320,000); Huh7 Rab9 promoter-luciferase reporter, luminescence, 24 h; also: % of control where 0% means no effect; nearly all actives have a fitted effect of over 60% in size
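Steps: seed 1500 Huh7 Rab9-luc cells per well, rest 2 h at 37 °C; add compound in DMSO; incubate 24 h; add luciferase reagent, 10 min ambient; read luminescence.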
An asterisk follows results filed as active; ? = inconclusive; . = not tested or not shown; [ ] = remark or other dose. Compounds with a hit are over-represented: about 7.4% of the library has one in this group of screens. Calls follow the shape of the dose curve; as a rule, active = well fitted curve in the direction sought with a large enough effect; inconclusive = small, poorly fitted or top-dose-only effect, or another doubt; inactive = no such curve, though single readings can be large; an effect the other way counts as inactive or inconclusive. Potency is read from the fitted curve at half-maximal effect.

SMILES	FLuc modulator	Luc counter	ELG1 genotoxic	SMN2 splice up	NPC1 promoter act	Rab9 promoter act
COc1ccc(S(=O)(=O)Nc2cc3c(cc2NCc2ccccc2)n(C)c(=O)n3C)cc1	23.9µM*	.	.	10µM*	.	.
Cc1cccnc1NC(=S)NCCc1ccccc1	16.9µM*	-4.7%	?	?	23.5%	?
CCOC(=O)c1cnc2ccccc2c1Nc1cc(C(=O)O)ccc1C	?	-4.0%	-9.0%	-0.2%	0.0%	-4.8%
Oc1oc(-c2ccccc2)nc1C=NCc1ccccc1	16.9µM*	3.9%	20.6µM*	9.3%	?	25.5%
COc1ccc(NC(=O)C2CCC(CNS(=O)(=O)c3ccc4c(c3)C(C)(C)C(=O)N4C)CC2)cc1 (stereo not given)	2.6%	.	.	.	.	.
O=C(Nc1ccc(SC(F)F)cc1)c1ccc(F)cc1	8.49µM*	-2.3%	?	11.2µM*	2.24µM*	1.26µM*
CCc1ccc(NC(=O)c2cc(C)no2)cc1	12µM*	.	?	.	?	?
O=C(COC(=O)c1ccccc1Br)NC1CCCCCCC1	.	.	-0.6%	.	.	.
COc1cc(/C=C/C(=O)c2c(O)cc(C)oc2=O)cc(OC)c1O	-16.1%	-13.3%	-2.5%	-30.1%	1.1%	1.6%
CC(=O)Nc1ccc(-c2csc(NC(C)c3ccccc3)n2)cc1 (stereo not given)	?	-5.4%	-1.9%	22.1%	3.1%	-9.9%
Cc1cc(-c2nc(-c3ccc(C(C)(C)C)cc3)no2)no1	3.01µM*	.	?	.	1µM*	0.562µM*
CCC(=O)Nc1ccc(NC(=O)Cc2ccccc2)cn1	3.4%	3.1%	2.4%	3.6%	-0.8%	0.3%
Nc1ccc(OCc2ccccc2)cc1	?	-0.9%	19.0%	12.6µM*	28.3%	?
CCN1CCN(CCCNC(=O)C2CCCN(c3nc4c(C)cc(C)cc4s3)C2)CC1 (stereo not given)	16.9µM*	.	?	.	17.4%	3.2%
O=C(CCc1nnc(C2CCCCC2)o1)N1CCN(c2ccccc2F)CC1	12µM*	.	?	.	2.51µM*	3.55µM*
Cc1ccc(Cl)cc1NC(=O)COC(=O)CSc1ccccc1	.	.	-1.3%	.	.	.
CCc1c(C)nc2cc(-c3ccc(Cl)cc3)[nH]n2c1=O	8.49µM*	.	?	.	3.98µM*	?
Cc1ccc(CNC(=O)Nc2cccc(C)c2)cc1	9.53µM*	-1.0%	?	?	?	2.82µM*
CC(=O)c1sc(NC(=O)C2COc3ccccc3O2)nc1C (stereo not given)	1.9µM*	-3.8%	?	3.16µM*	0.447µM*	0.355µM*
CN(Cc1ccco1)S(=O)(=O)c1nnc(NC(=O)c2cccc(Cl)c2)s1	26.9µM*	.	-2.3%	.	29.1%	24.9%
O=C(/C=C/c1ccccc1)NCCc1ccccc1	19µM*	.	20.6µM*	.	-4.4%	29.5%
CCc1cccc(C)c1NC(=O)CN1C(=O)c2c(c3ccccc3n2C)C1c1ccc(OC)cc1 (stereo not given)	-2.1%	.	.	.	.	.
Cc1cc(C)c2nc(N3CCCC(C(=O)NCCN4CCOCC4)C3)sc2c1 (stereo not given)	13.5µM*	-6.6%	?	15.8µM*	?	9.4%
FC(F)(F)c1ccc(-c2csc(-c3ccno3)n2)cc1	26.9µM*	.	-1.1%	.	10.7%	18.0%
COc1ccc(S(=O)(=O)NNC(=O)C23CC4CC(CC(C4)C2)C3)cc1[N+](=O)[O-]	1.7%	.	1.1%	.	0.1%	-0.6%
SMILES	FLuc modulator	Luc counter	ELG1 genotoxic	SMN2 splice up	NPC1 promoter act	Rab9 promoter act
Cc1ccc(CN2C(=O)N(c3ccc(C)c(Cl)c3)S(=O)(=O)c3ccccc32)cc1	-2.0%	.	.	.	.	.
NNc1nc(-c2ccccc2)cs1	?	-3.2%	?	-48.1%	14.4%	16.1%
CCCCN(C)C1CCN(C(=S)Nc2cccc(SC)c2)CC1	2.6%	-0.4%	-0.8%	-3.6%	-1.7%	-2.4%
O=C(COC(=O)c1ccccc1N1C(=O)C2C3CCC(C3)C2C1=O)c1ccccc1 (stereo not given)	-12.3%	-3.3%	1.2%	-5.3%	-2.0%	-8.8%
O=C(CSc1nnc(-c2cccs2)o1)N1CCOCC1	0.2%	-3.8%	3.7%	-0.9%	-0.9%	0.5%
CC1=C(C(=O)OC2CCCC2)C(c2cccc(Cl)c2Cl)CC(=O)N1 (stereo not given)	5.2%	.	.	12.1%	.	.
CCc1ccc(OC(C)c2nc(-c3ccc(-n4cccc4)cc3)no2)cc1 (stereo not given)	-5.8%	.	.	-5.3%	.	.
O=C(N/N=C/c1ccc(OCC(=O)N2CCCCC2)cc1)c1ccccc1O	15.1µM*	0.5%	0.6%	1.5%	13.4%	12.5%
CCOC(=O)c1c(NC(=O)c2cc(=O)c3cc(Cl)ccc3o2)sc(C)c1C	1.0%	.	.	2.5%	.	.
Cc1nc2ccc(S(=O)(=O)CCC(=O)Nc3ccc(Cl)cc3)cc2s1	-1.4%	.	.	.	.	.
CCOc1cc(/C=N\Nc2ncc(F)c(N3CCOCC3)n2)ccc1Oc1nc(Cl)ncc1F	21.3µM*	.	-10.4%	.	-6.5%	-14.7%
CC1=C(C(=O)OC2CCCC2)C(c2ccc(F)cc2F)CC(=O)N1 (stereo not given)	0.0%	.	.	-14.8%	.	.
c1ccc2c(c1)Nc1cc3ccccc3cc1S2	-26.6%	.	9.8%	.	3.16µM*	3.55µM*
O=C1c2ccccc2CC1Sc1nnc(-c2ccccn2)o1 (stereo not given)	12µM*	5.5%	8.4%	17.3%	17.1%	25.4%
CCOC(=O)c1scc(-c2ccc(C)cc2)c1S(=O)(=O)Nc1cccc(CC)c1	-13.5%	.	.	.	.	.
Cc1ccc(SCC(=O)Nc2ccc(-c3nc4ccccc4[nH]3)cc2)cc1	-8.2%	0.0%	?	5.62µM*	?	?
Cc1ccc(Cl)c2sc(NC(=O)C3=COCCO3)nc12	19µM*	.	?	.	-4.8%	4.9%
CSc1nnc(-c2cc3c(s2)-c2ccccc2CC3)o1	4.78µM*	0.6%	?	17.8µM*	11.8%	?
CCOC(=O)c1ccc(-c2ccc3c(=O)c4ccccc4n(C)c3c2)cc1F	-18.3%	.	11.4%	.	0.9%	3.3%
CC1CCCCN1C(=O)CSc1nnc(-c2ccco2)o1 (stereo not given)	15.1µM*	.	20.6µM*	.	1.78µM*	2µM*
CC1CCCC(=C\c2ccccc2)/C1=N/O (stereo not given)	-8.0%	-5.9%	3.0%	-4.9%	-0.4%	-2.2%
COc1ccc(NC(=S)Nc2ncccc2C)cc1OC	?	-6.8%	?	35.5µM*	?	?
c1ccc(-c2ccc(-c3cnc4n3CCCCC4)cc2)cc1	12µM*	-4.6%	?	-14.9%	?	26.3%
